From ChEMBL document CHEMBL3988442, “University of Dundee, Small-Polar-MMV Screening Library” (2021)
The campaign covered roughly 48,000 compounds. About 13,000 (27%) showed an effect of 50% or more. The list shows a part of the results.

What follows are compounds tested on Wolbachia pipientis (assay: Anti-Wolbachia Cell-Based Screen). Settings: 5 µM.
Assay type: functional
Design: scale not given: in the data most compounds retested in dose-response had high values

Row | Compound | Percent Effect [%]
1 | Cn1cccc1-c1cc(C(=O)N2CCCC2c2cccnc2)[nH]n1 (stereo not drawn) | -7.739
2 | CN(C)C(=O)CN1C[C@H]2CCN(c3ncccn3)CC[C@H]2S1(=O)=O.O=C(O)C(F)(F)F | -3.991
3 | CCn1ccnc1CN1CCN(c2ccc3nnc(C)n3n2)CC1 | -14.29
4 | COCc1nc2cc(NCc3ccncc3)ccc2o1 | 5.074
5 | COc1ccccc1N1CCC(CNC(=O)CN2CSCC2=O)C1 (stereo not drawn) | -5.034
6 | Cc1ocnc1C(=O)N[C@H]1CN(CC2CCC2)C[C@@H]1C(C)C | 16.35
7 | CN(C)C(=O)c1csc(-c2ccoc2)n1 | -7.541
8 | N#Cc1cccc(CN2CCN(C(=O)C3CCC3)[C@@H]3CS(=O)(=O)C[C@@H]32)c1 | 2.28
9 | Cc1oc(-c2nc(C#N)c(N(C)C)o2)cc1S(=O)(=O)N1CCCC1 | 17.91
10 | CC[C@@H](CO)Nc1nccc(-c2c[nH]c3cc(C(=O)OC)ccc23)n1 | 73.76
11 | Cc1cccc(NC2CCN(C(=O)Nc3ccncc3)CC2)n1 | 110.6
12 | CC(C)CC(NCc1cccs1)c1ccccn1 (stereo not drawn) | 107.8
13 | CC(=O)c1c(C)nn(CC(=O)Nc2ccc(Br)cc2)c1C | -0.7117
14 | CNS(=O)(=O)c1ccc(CN2CCCN(CC(C)C)CC2)cc1 | 8.265
15 | Cc1nc(CC(=O)N2CCc3nc(-c4cnccn4)nc(O)c3C2)cs1 | 88.77
16 | CC(CNC(=O)NCc1ccco1)CC1(C)OCCO1 (stereo not drawn) | 3.835
17 | CCCNC(=O)NCc1ccccc1NS(=O)(=O)c1ccccc1 | 1.164
18 | Cc1cc(CNC(=O)c2ccno2)c(C)o1 | 94.7
19 | Cc1cccc(-c2noc([C@@H]3C[C@@H](O)CN3C)n2)c1 | -0.5094
20 | O=C(NCC1(CO)CC1)c1cccc2ccccc12 | -22.57
21 | c1cnn(CC2CCCCN2Cc2cn3ccsc3n2)c1 (stereo not drawn) | 2.763
22 | CNc1nc2c(c(C(=O)N3CCCC3)n1)CN(C(=O)CCSC)CC2 | 109.5
23 | Cn1nc(C(=O)NC2CCCC2)cc1NC(=O)C1CC1 | 3.278
24 | COc1c(NS(=O)(=O)c2ccc(C)c(C)c2)c(C)nn1C | -13.12
25 | FC(F)(F)c1n[nH]c2c1CN(CCc1ccccn1)CC2 | -4.323
26 | Cc1cc(C(=O)N2CCC(O)(Cn3ccc4ccncc43)CC2)on1 | 111.8

Row | Compound | Percent Effect [%]
27 | Cc1nc(C(C)NC(=O)NCc2nccn2CC(C)C)cs1 (stereo not drawn) | -2.713
28 | CCOCC1c2c(ncn2C(C)C)CCN1C(=O)CC (stereo not drawn) | -9.692
29 | CCCN1CCc2c(C(=O)N(C)Cc3ccccn3)nn(C)c2C1.O=C(O)C(F)(F)F.O=C(O)C(F)(F)F.O=C(O)C(F)(F)F | 5.255
30 | Cc1oc(C)c(C(=O)NCc2cccc(C(N)=O)c2)c1C | 95.24
31 | CC(C)N(C)C(=O)CSCc1ccc(S(=O)(=O)N(C)C)o1 | -4.323
32 | COc1ccc(-c2nc3c([nH]2)CCNC3)c(OC)c1OC | -10.21
33 | CCN(Cc1cnc(-c2ccccn2)nc1)C1CCS(=O)(=O)C1 (stereo not drawn) | -5.567
34 | CC(C)c1ncncc1C(=O)N1CCN(Cc2ccsc2)CC1 | 100.4
35 | O=C(NCc1csc2ccccc12)NCC1(O)CCSC1 (stereo not drawn) | -14.62
36 | Fc1ccccc1CN(CCCn1ccnc1)CC1CCOC1.O=C(O)CC(O)(CC(=O)O)C(=O)O (stereo not drawn) | 96.39
37 | NC(=O)C1=NC2=NS(=O)(=O)c3ccccc3N2N1Cc1ccccc1Cl | -9.423
38 | COC(=O)N1CCCC(NC(=O)NCc2csc(C)n2)C1 (stereo not drawn) | -0.338
39 | CC(C)(C)OC(=O)NCC1CCCCN1Cc1cccnc1 (stereo not drawn) | 4.728
40 | CC(NCc1ccc(F)cc1)c1ccc2[nH]c(=O)[nH]c2c1 (stereo not drawn) | 94.79
41 | CCC(CC)(CNC(=O)OC(C)(C)C)NC(=O)C1CCOCC1 | 5.998
42 | CCSCC(C)NCc1nn(C)c2ccc(C)cc12 (stereo not drawn) | -30.17
43 | CCn1cc2c(n1)CN(Cc1ccoc1)CC2COCC1CC1.O=C(O)C(F)(F)F (stereo not drawn) | -14.5
44 | Cc1nsc(NC(=O)N2CCCC2C)n1 (stereo not drawn) | -6.715
45 | Cc1cn2c(n1)CCC(NC(=O)c1cc(Br)cn1C)C2 (stereo not drawn) | -1.001
46 | O=C(O)c1ccccc1C1CCN(C2CCN(c3ccccc3)CC2)C1 (stereo not drawn) | 1.292
47 | CCN(CC)c1ccc2ccc(C(=O)O)cn12 | -4.44
48 | Cc1ccc(NC(=O)c2cccc(OCc3nnnn3C)c2)nc1 | 97.4
49 | CN1CCC(C(=O)NCc2nncn2-c2ccccc2)CC1=O (stereo not drawn) | -4.452
50 | CC(C)NC(=O)N1CCC2(CC1)CCn1c(C3CC3)cnc12 | 5.233
51 | CC(C)NC(=O)CC1COC2(CCN(Cc3ccco3)CC2)C1 (stereo not drawn) | 109.8
52 | Cc1cnc(C(=O)Nc2cc(F)ccc2OCC2CCCO2)cn1 (stereo not drawn) | -2.263

Row | Compound | Percent Effect [%]
53 | CN(CC(N)=O)CC(=O)N(C1=CCCCC1)C1CC1 | -2.779
54 | COc1ccc(C(=O)N2C[C@@H](C(=O)O)[C@H](c3ccccc3)C2)c(O)c1 | 5.335
55 | CO[C@@H]1CCN(c2nnc(C)s2)C[C@@H]1Cc1cccc(C)c1.O=C(O)C(F)(F)F | 98.33
56 | Cc1cccc(CN2CCCC3(CCC(=O)N3CCN(C)C)CC2)n1.O=C(O)C(F)(F)F.O=C(O)C(F)(F)F (stereo not drawn) | 115.9
57 | CC1CCC(NS(=O)(=O)CC(=O)NC(C2CC2)C2CC2)CC1 (stereo not drawn) | 99.55
58 | CC(=O)N1CCO[C@@H]2CN(S(=O)(=O)C3CC3)CC[C@@H]2C1 | 114.1
59 | Cc1cccc2[nH]c(-c3cn(C4CCNCC4)nn3)nc12 | -0.8234
60 | O=C(Nc1cc2c(cc1Br)OCCO2)NC1CCS(=O)(=O)C1 (stereo not drawn) | -24.26
61 | CC(C)CNC(=O)C(C)N1CCN(C2CCN(C(C)C)CC2)CC1 (stereo not drawn) | -39.91
62 | Cc1ccc(CN(C)C(=O)CN2CCCCC2Cn2cncn2)o1 (stereo not drawn) | -8.08
63 | NC(=O)[C@@H]1Cc2ccccc2CN1CCc1cccs1 | -22.09
64 | N#Cc1cc(F)ccc1CN1CCCCC1Cn1cncn1 (stereo not drawn) | 7.796
65 | Cc1c(CN2CCc3nc4sccc4c(=O)n3CC2)cnn1C.Cl | 100.5
66 | CCN(C)Cc1n[nH]c(=O)n1-c1cc(F)ccc1C | 106.9
67 | Cc1ccc(NC(=O)Cc2c(C)nc3c(c2C)c(=O)[nH]n3C)cc1F | -4.371
68 | COc1ccc(N2CCC(N3C[C@H](NC(C)=O)[C@@H](C(C)C)C3)CC2)cc1 | 0.1798
69 | Cc1cn(Cc2nc(CC(C)C)nn2-c2ccccn2)c(=O)[nH]c1=O | 5.875
70 | CC(C)Oc1ncc(C(=O)N2CCc3ccc(O)cc3C2)cc1Cl | -26.56
71 | CC(C)c1ccc(C(=O)O)cc1S(=O)(=O)Nc1ccc(=O)n(C)c1 | -9.9
72 | O=C(COCC1CC1)NCC(c1ccccc1)N1CCc2sccc2C1 (stereo not drawn) | 1.717
73 | COCCN1C(=O)CC[C@@H]2[C@@H]1CCN2S(=O)(=O)C1CC1 | 90.99
74 | Cc1ccc(N2CCC(c3[nH]ncc3Cc3ccccc3)CC2)nn1 | 27.05
75 | CN(C)c1ccc(C(=O)N2CCCCC2CC(N)=O)c(F)c1 (stereo not drawn) | -10.13
76 | Cc1ccc(-n2c(COCC(=O)O)nc3c(C)cccc32)nc1 | -11.98
77 | Cc1ccc(CNC(CCO)C2CCCCC2)nc1 (stereo not drawn) | 14.22
78 | Cc1nc(NCc2ccc(C)o2)cc(C(=O)N2CCOCC2)n1 | -3.993

Row | Compound | Percent Effect [%]
79 | CCc1ncncc1C(=O)NCCNC(=O)c1ccc(C)c(F)c1 | 24
80 | NC(=O)CCCNC(=O)c1cc(Br)c2c(c1)OCCO2 | -9.821
81 | O=S(=O)(C1CC1)N1CC[C@]2(C[C@@H](OCC3CCOCC3)CO2)C1 | -13.41
82 | CCC1=N[C@@]2(CC[C@@H]3CN(C(=O)Nc4ccc(F)cc4)C[C@@H]32)C(=O)N1 | -8.843
83 | CO[C@H]1[C@@H]2CC[C@H]1CN(c1nc(C)nc3sccc13)C2 | 2.93
84 | O=C(c1ccccc1)N1CCCN(C(=O)c2ncncc2Cl)CC1 | 22.3
85 | O=C(CSCC1CC1)N1C[C@@H]2CC[C@H](C1)N(Cc1ccccn1)C2=O | 4.164
86 | CC(=O)N1CCC2(CCN(CC3CCOC3)C2)CC1 (stereo not drawn) | 104
87 | COc1cc(C(=O)N2CC[C@@H](NC(=O)c3ccccn3)[C@H](O)C2)ccn1 | -8.714
88 | Cc1cc(C)n(CC2CCCCN2CCC(=O)Nc2cc(C)on2)n1 (stereo not drawn) | 105.6
89 | O=C(CSc1ccccc1)N1C[C@H]2CC[C@@H]1CN(Cc1ccncc1)C2 | -7.761
90 | CCS(=O)(=O)N1CCC2(CCN(Cc3nccs3)CC2)CC1.O=C(O)C(F)(F)F | 12.02
91 | COCCO[C@H]1COCCN(Cc2ccc(OC)cc2)C1 | -5.552
92 | Cc1ncc(-c2ccnc(N3CCCCCC3)n2)c(-c2cccnc2)n1 | -6.559
93 | Oc1ccc2oc3c(c2c1CN1CCOCC1)CCCC3 | 6.402
94 | CC1(C)CN=C(N2CCN(CC3CCCO3)CC2)S1 (stereo not drawn) | 67.12
95 | Cn1cc(S(=O)(=O)N2CCC(OCCCc3ccccc3)C2)cn1 (stereo not drawn) | -5.129
96 | Cc1cnc(N2CCC(OCCN3CCCCC3)C2)nc1C (stereo not drawn) | 11.15
97 | CC(=O)N1CCO[C@@H]2CN(Cc3cccc(Cl)c3)C[C@@H]2C1.O=C(O)C(F)(F)F | 105.7
98 | COCCN1CCCC(Cc2cnc(-c3c(C)nn(C)c3C)cn2)C1 (stereo not drawn) | 161.1
99 | Cc1c(C(=O)N(C)CC(F)(F)F)nnn1-c1ccccc1Cl | -1.465
100 | CCOC(=O)c1nc(COc2ccc(CC(N)=O)cc2)no1 | 100.5
101 | O=C(CCc1cccnc1)Nc1ccc(OCC2CCOCC2)cc1 | -6.342
102 | CCc1nonc1NC(=O)C(C)Oc1ccccc1F (stereo not drawn) | -3.063
103 | O=C(CN1CCN(c2ccnc3c(F)ccc(F)c23)CC1)NC1CC1 | -1.102
